About 160 (0.05%) of roughly 320,000 compounds were called active. This excerpt belongs to a sample that is enriched for actives. Values without a mark were called inactive. Cut-off read from the data, not from the text of the source: active = inhibition above about 38%; inactive = the rest.

Our source for the inhibition values is PubChem BioAssay AID2606 (The Scripps Research Institute Molecular Screening Center, 2010).

Sequence of Serine protease Rv3671c (Mycobacterium tuberculosis (strain ATCC 25618 / H37Rv)) (P9WHR9 whole entry, looked up, the tested form may be a part): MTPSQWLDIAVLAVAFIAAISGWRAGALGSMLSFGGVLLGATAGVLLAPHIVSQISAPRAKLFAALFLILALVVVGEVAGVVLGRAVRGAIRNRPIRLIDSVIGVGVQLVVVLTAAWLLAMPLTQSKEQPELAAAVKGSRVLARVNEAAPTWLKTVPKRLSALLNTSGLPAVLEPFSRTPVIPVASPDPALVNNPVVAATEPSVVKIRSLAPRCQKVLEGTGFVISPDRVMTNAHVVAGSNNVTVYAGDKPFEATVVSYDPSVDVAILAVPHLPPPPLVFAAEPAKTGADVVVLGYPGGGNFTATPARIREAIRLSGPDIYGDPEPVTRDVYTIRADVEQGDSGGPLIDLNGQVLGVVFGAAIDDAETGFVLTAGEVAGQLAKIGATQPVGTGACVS

This experiment addresses Serine protease Rv3671c (Mycobacterium tuberculosis (strain ATCC 25618 / H37Rv)) (UniProt P9WHR9). Put plainly: Rv3671c serine protease inhibitors, primary screen, biochemical, fluorescence polarization, M. tuberculosis H37Rv (AID 2606).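 Note: extracellular domain of Rv3671c used as enzyme; 0% = enzyme with DMSO and 100% = no enzyme.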 To be noted: at 5.96 µM; stronger effect = higher value. (In general: Fluorescence polarisation rises when a labelled molecule tumbles more slowly, as on binding a larger partner.)
By inhibition is commonly meant the change of the read-out against control, counted positive when it falls. Consider `O=C(COC(=O)c1cc(=O)[nH]c2ccccc12)Nc1nc(-c2cccc(Br)c2)cs1`, for which the inhibition was -76%.

For the molecule `Fc1ccccc1CCNc1nnnn1-c1ccccc1`, the inhibition was -6.29%.

Consider `O=C(Nc1cc(S(=O)(=O)Nc2ccc(Cl)cc2)ccc1O)c1ccc(F)cc1F`, for which the inhibition is -20%.

`COc1ccc(SC[C@H](Cc2ccccc2)N2CCN(CCc3ccccc3)CCC2=O)cc1`: the inhibition was 1.82%.

Regarding `COC(=O)COc1cccc2c(=O)n(CC(=O)NCc3ccccc3)ccc12`, the inhibition was -8.57%.

Consider `CCn1c(SCC(=O)Nc2ccc(Br)cc2)nc2sc3c(c2c1=O)CCN(C)C3`, for which the inhibition was -7.34%.

`OC(COCc1ccco1)CN1CCN(c2ccccc2)CC1` (stereo not drawn): the inhibition was 5.86%.

With `O=C1NC[C@@H](Cc2ccc(O)cc2)N(CCc2cccc(F)c2)C1=O`, the inhibition is 5.74%.

Consider `COc1cc(C(=O)NCc2ccncc2)cc(Br)c1OCc1ccccc1`, for which the inhibition is -8.67%.

`Cc1cc(F)ccc1S(=O)(=O)Nc1ncnc2scc(-c3ccc(F)cc3)c12`: the inhibition was -10.2%.

For `CNC(=O)/C(C#N)=C/c1c(F)cccc1Cl`, the inhibition is -0.68%.

Consider `O=C1CN(C(=O)COc2c(Cl)cccc2Cl)c2ccccc2N1`, for which the inhibition is 0.62%.

As for `CCOc1ccc(CN(C)C(=O)c2ccc(=O)[nH]c2)cc1`, the inhibition is 0.46%.

Regarding `O=C(c1ccccc1F)N1CCN(S(=O)(=O)c2ccc(Br)cc2)CC1`, the inhibition is -4.63%.

As for `CCOc1ccc(N(CC(=O)Nc2cccc(OC)c2)S(C)(=O)=O)cc1`, the inhibition is -3.74%.

Turning to `COc1ccc(C(=O)OC(C)C(=O)NC2CCCC2)cc1S(=O)(=O)N1CCOCC1` (stereo not drawn), the inhibition is -4.37%.

With `O=C(Nc1nnc(Cc2ccc(Cl)cc2)s1)c1ccncc1`, the inhibition is 7.51%.

On to `O=C(NCc1ccccc1)c1ccc(CNc2c(N3CCCC3)c(=O)c2=O)cc1`, for which the inhibition is 3.23%.

On to `CCn1c(C)nc2cc(C(=O)NNS(=O)(=O)c3ccc(C)cc3C)ccc21`, for which the inhibition is -9.72%.

In the case of `COc1ccc(/C=C/C(=O)NC(=S)NN2CCCCC2c2cccnc2)cc1` (stereo not drawn), the inhibition was -0.41%.

On to `Cc1cccc(C)c1NC(=O)N1CC=C(n2c(=O)[nH]c3ccccc32)CC1`, for which the inhibition is 1.3%.

Regarding `CCCCn1c(=S)[nH]c2cc(S(=O)(=O)N3CCCCC3)ccc21`, the inhibition was -12.1%.

In the case of `O=C(CNC(=O)c1ccccc1F)OCC(=O)c1c[nH]c2ccccc12`, the inhibition was 3.57%.

As to `O=C(NCc1ccc(Cl)cc1)c1cc2c(nc3sccn32)s1`, the inhibition is -4.26%.

With `CC(C)CC(COCc1ccc(Cl)cc1)N1CCN(C(=O)c2ccc(C(F)(F)F)cc2)CCC1=O` (stereo not drawn), the inhibition was -15.8%.

In the case of `CCc1ccc(N(C(=O)c2csnn2)C(C(=O)NC2CCCCC2)c2cccnc2)cc1` (stereo not drawn), the inhibition was -1.12%.

In the case of `O=C(Nc1ccc(Br)cc1)c1cc(S(=O)(=O)Nc2ccccn2)ccc1Cl`, the inhibition is -7.4%.

Regarding `CN=C1C=C/C(=N/N=c2\ccn(O)cc2C)C=C1C`, the inhibition is -17.4%.

As for `Cc1ccc(OCC(=O)c2cc(C)n(Cc3ccco3)c2C)c([N+](=O)[O-])n1`, the inhibition is -2.09%.

In the case of `O=C1CCCN1CCCNC(=S)Nc1ccc(F)c(Cl)c1`, the inhibition was -6.09%.

Turning to `Cc1cc(NC(=O)CN2C(=O)NC(CC(C)C)C2=O)no1` (stereo not drawn), the inhibition was 2.81%.

`COc1cc([N+](=O)[O-])cc([N+](=O)[O-])c1NC(=O)N1CCOCC1`: the inhibition was 0.53%.

On to `C=CCn1c(-c2ccc(Cl)cc2)ccc(C#N)c1=O`, for which the inhibition was -12.4%.

Consider `Cc1cc(NC(=O)CCC(=O)N(Cc2ccccc2)C(C(=O)NC2CCCC2)c2ccc(C)o2)no1` (stereo not drawn), for which the inhibition is -5.73%.

As to `CCc1cccc(NC(=O)CCCN2C(=O)C(c3ccccc3)Oc3cccnc32)c1` (stereo not drawn), the inhibition is -9.9%.

In the case of `NS(=O)(=O)c1ccc(CNC(=O)c2ccc(Cl)cc2[N+](=O)[O-])cc1`, the inhibition is -8.53%.

As for `COc1ccc(NC(=O)C2C3CCC(O3)C2C(=O)O)cc1OC` (stereo not drawn), the inhibition is -2.75%.

Consider `Cn1cnc(S(=O)(=O)Nc2ccc3c(c2)OCCO3)c1`, for which the inhibition was -5.54%.

Turning to `COc1ccccc1OCCNCC(O)COc1cccc2[nH]c3ccccc3c12` (stereo not drawn), the inhibition was -3.15%.

With `CCC(=NC1CC(C)(C)NC(C)(C)C1)C1=C(O)CC(C)(C)CC1=O`, the inhibition was -1.22%.

With `O=C(COc1ccc(-c2ccccc2)cc1)NN=C1CCCC1`, the inhibition is -4.38%.

Regarding `O=c1[nH]c2ccccc2n2c(-c3ccccc3)nnc12`, the inhibition is -13%.

`NNC(=O)c1cnn(-c2ccccc2)c1C(F)(F)F`: the inhibition is 2.2%.

`N#C/C=C\Oc1ccc(Cl)cc1N`: the inhibition was -2.18%.

On to `CC1(c2ccccc2)NC(=O)N(CC(=O)N2CC(=O)Nc3ccccc32)C1=O` (stereo not drawn), for which the inhibition is -3.96%.

For `COc1ccccc1C(=O)Nc1ccc(OCC(=O)N2CCCCC2)cc1`, the inhibition is -8.76%.

On to `C=CC(COCc1ccccc1)N(CC(=O)OC)S(=O)(=O)c1cc(Br)ccc1OC` (stereo not drawn), for which the inhibition was 0.38%.

Turning to `CCN(CC)C(=O)CSc1nnc(-c2cnccn2)n1-c1ccc(C)cc1`, the inhibition was -10.7%.

For `CN(C)CC(C)(C)CNC(=O)c1cc(Br)cc(Br)c1O`, the inhibition is 9.55%.

With `O=C(CSc1nnc(-c2ccoc2)o1)N1CCOCC1`, the inhibition is 6.68%.

`Cc1ccc(S(=O)(=O)NC(=O)COc2ccccc2C)cc1`: the inhibition was 7.88%.

`CCn1ncc(CNC(=O)C2(C)CC2(Br)Br)c1C` (stereo not drawn): the inhibition was -2.88%.

Regarding `CCN(CC)c1ccc(C2C3CCCCC3(O)CCN2CC(=O)Nc2ccccc2)cc1` (stereo not drawn), the inhibition was 5.48%.

Take `CS(=O)(=O)c1ccccc1C(=O)Nc1ccc2sccc2c1`: the inhibition is -4.05%.

Regarding `CC(=O)N1Cc2ccccc2CC1C(=O)O` (stereo not drawn), the inhibition was -1.84%.

`O=C(NCc1ccccc1)C1=C[C@@H](c2ccccc2)C[C@@H](OCCCCO)O1`: the inhibition was -9.25%.

As for `COCCn1c(N)c(NCc2ccccc2)c(=O)[nH]c1=O`, the inhibition was -10.5%.

As to `CC(C)(C)S(=O)(=O)c1ccccc1-c1noc(-c2ccccc2)c1C(N)=O`, the inhibition is 8.18%.
